# Screens as filed in PubChem.
# An excerpt weighted towards active compounds, which were near 21% of everything screened.
# NS1 inh: blocks influenza NS1 protein function | 270,000 tested, 0.4% active | Potency, µM (titrated, usually from 46.1 µM), inactives show at the highest dose activity, positive = more growth; calls by dose curve; also: potency is read from the fitted curve at half-maximal effect; actives are rising curves; nearly all actives have a fitted effect of over 50% in size
#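 Compounds were scored for reversing the slow growth caused by influenza A NS1 in S. cerevisiae, measured by optical density at 600 nm. Assay medium contained 2% galactose at pH 6.0; NS1-free yeast of the same strain were the positive control.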
# Shiga inhibitor: blocks Shiga toxin action in Vero cells; 290,000 tested, 9.2% active; Vero cells, Shiga toxin protein synthesis inhibition reporter; inhibition, % at 38.7 µM; in the data active = inhibition mostly above about 28%, no sharp cut-off; inactive = mostly below about 43%; also: 0% is about no effect
# Pf growth 48h: P. falciparum growth inhibition at 48 hours (one generation). P. falciparum luciferase growth in erythrocytes, 48 h. Potency, µM (series often up to 28.7 µM), inactives show top-dose activity change, negative = inhibition, usual class: inhibitors. 310,000 tested, 5.9% active; also: potency is read from the fitted curve at half-maximal effect; % is scaled to controls: 0 for no effect and ±100 for the full control effect
#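 A one-generation exposure of luciferase-tagged malaria parasites in RPMI 1640/Albumax erythrocyte culture, 37 C and 5% CO2. Inhibition is inferred from decreased luminescence after adding detection reagent.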
# Pf growth 96h: P. falciparum growth inhibition at 96 hours; Potency, µM (titrated, usually from 28.7 µM), inactives show top-dose activity change, negative = inhibition, hits mostly inhibitors; P. falciparum luciferase reporter growth, 96 h; 320,000 tested, 6.9% active; also: potency is read from the fitted curve at half-maximal effect; % is scaled to controls: 0 for no effect and ±100 for the full control effect
#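 P. falciparum expressing integrated firefly luciferase, in erythrocytes at 2% hematocrit, 0.05% parasitemia, incubated with compounds 96 h at 37 C, 5% CO2. Growth inhibition read as loss of luminescence; two-generation exposure targets delayed-death apicoplast inhibitors.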
# Cycloheximide cs: counter-screen for Shiga toxin inhibitors: cycloheximide protein synthesis inhibition. cell reporter, cycloheximide protein synthesis inhibition counterscreen. max response, %. AID 2314. 300,000 tested, 12% active; in the data active = max response mostly above about 13%, no sharp cut-off; inactive = mostly below about 14%; also: read at 38.3 µM for the half of the compounds with a filed dose; 0% is about no effect
# Numbers without * were called inactive; ? = inconclusive; / = not tested or not shown; + = active, no number; ! = not confirmed by another sample; [ ] = another dose, or the depositor's remark. Unless noted, calls follow the shape of the dose curve; as a rule, active = well fitted inhibition curve with a large enough effect; inconclusive = small, poorly fitted or top-dose-only effect, or another doubt; inactive = no such curve, though single readings can be large or run the other way.
SMILES,NS1 inh,Shiga inhibitor,Pf growth 48h,Pf growth 96h,Cycloheximide cs
Cc1cc(C)c(S(=O)(=O)c2ccccc2C(C)C)c(=O)[nH]1,-1%,-4,-2%,-8%,-3
CCOC(=O)C1=C(c2ccccc2)OC(N)=C(C#N)C1C1CCCCC1 (stereo unspecified),-1%,27,8%,/,-4
Cc1nn(-c2ccc([N+](=O)[O-])cc2)c2c1C(c1cccc(Br)c1)N1C(=N2)C(=O)Nc2ccccc21 (stereo unspecified),21%,-4,1.3µM*,1µM*,-1
Clc1ccccc1Nc1c2c(nc3ncnn13)CCC2,-8%,-10,12µM*,3.3µM*,-3
COC(=O)C1=C(C)N(Cc2ccc3c(c2)OCO3)C(=O)C1,8%,-9,-3%,-1%,-6
Cc1ccc(OCC(=O)Nc2ccc(C)c(F)c2)c([N+](=O)[O-])n1,/,/,43%,123%,/
CCCCc1ccc(NC(=S)NCCc2ccc(F)cc2)cc1,/,4,-1%[5.75 µM],11%,1
Cc1ccc(S(=O)(=O)c2c(N)n(Cc3ccco3)c3nc4ccccc4nc23)cc1C,?,-12,10µM*,/,-3
CCC1COC(c2cccn2Cc2ccccc2Cl)=N1 (stereo unspecified),0%,-12,9%,12µM*,-5
CC1=C(CC(=O)c2ccccc2)C(=O)c2ccccc2C1=O,-15%,87*,0.74µM*,0.83µM*,36*
Cc1ccc(N2C(=O)CC3(CCCC3)CC2=O)cc1,3%,10,43%,66%,17*
Cc1noc(N)c1C(=O)Nc1ccc(F)c(Cl)c1,-7%,2,2.3µM*,81%,-1
CC(C)c1cccc(C(C)C)c1NC(=O)c1ccccc1,/,1,-11%[5.75 µM],-22%,-5
O=C(COC(=O)Cc1ccc(F)cc1)Nc1ccc(Cl)cn1,/,/,-14%,-17%,/
COCCNC(=O)CN(CCc1ccccc1)S(=O)(=O)c1ccc(Br)cc1,5%,/,-6%,-13%,-3
CCOc1cc(C(=O)O/N=C(\N)c2ccccn2)cc(OCC)c1OCC,-76%,54*,?,-17%,53*
C/C(N)=C(/C#N)C(=O)CN1C(=O)NC(Cc2c[nH]c3ccccc23)C1=O (stereo unspecified),5%,17,/,23%,13
CC(Nc1nc(N2CCNCC2)nc2ccccc12)c1ccccc1 (stereo unspecified),/,-7,2.9µM*,0%,0
COC(=O)c1cccc(NC(=O)c2ccccc2)c1,-43%,50*,38%,39%,29*
S=c1[nH]c2cc3ccccc3cc2[nH]1,-4%,98*!,-1%,?,43*!
OCC[C@@H]1C[C@@H](O)[C@H](O)[C@@]2(CCCc3ccccc3O2)O1,-4%,-3,18%,85%,1
Cc1cc(Nc2ccc(Cl)cc2)nc(-c2ccccc2O)n1,5%,46,?,?,15
C/C(=N\NC(=S)Nc1cccc(C)c1)c1cc2ccccc2o1,7%,3,?,8.3µM*,1
COc1ccc(CCN2C(=NC(=O)C(C)C)SC3CS(=O)(=O)CC32)cc1 (stereo unspecified),-8%,33,9%,16%,-3
COc1cccc(NC(=O)CC(C)=O)c1,23%,-3,7%,-5%,7
SMILES,NS1 inh,Shiga inhibitor,Pf growth 48h,Pf growth 96h,Cycloheximide cs
Cc1ccc(C(=O)N/N=C/c2ccc(-c3ccc(Br)cc3[N+](=O)[O-])o2)o1,4%,25,9.3µM*,?,18*
Nc1nn(-c2ccccc2)nc1C(=O)OCc1ccccc1F,/,99,17%,1µM*,31*
Cc1cc2cc(CCNS(=O)(=O)c3ccc(F)cc3)c(=O)[nH]c2cc1C,8%,-8,?,?,-1
Cc1ccc(SCC(=O)O/N=C(\N)c2cccnc2)cc1,-20%,27,28%,-19%,17*
Cc1cc(C)cc(NC(=O)CCCn2nc(C)c3c(C)n(-c4ccccc4)nc3c2=O)c1,2%,-2,9%,13µM*,-2
CSc1nnc(NC(=O)C2CCCCC2)s1,8%,-3,94%,?,-2
CC/C(Cc1ccccc1)=N\NC(=O)c1cc(C)oc1C,1%,1,13%,-20%,-2
c1csc(-c2nnsc2-c2nc3ccccc3[nH]2)c1,-10%,45,15%,?,24
CCOCc1c(C(=O)Nc2cc(OCC)c(N3CCOCC3)cc2OCC)oc2ccccc12,/,13,35%,?,4
CCOC(=O)c1sc(NC(=O)Cc2ccc(F)cc2)nc1C,/,46,-20%,?,29*
COc1ccc2c(c1)c(CC(=O)Nc1ccccc1OC)c(C)n2C(=O)c1ccc(Cl)cc1,23%,-3,0%,5.2µM*,-3
Cn1c(=O)c2c(nc(SCC(=O)N3CCc4ccccc4C3)n2C)n(C)c1=O,-33%,8,0%,10µM*,7
O=C(Nc1cc(Cl)ccc1Cl)C1Cc2ccccc2O/C1=N\O (stereo unspecified),-5%,13,0%,7%,0
Cc1ccc(-c2nnc(Oc3ccc(NC(=O)c4ccccc4)cc3)c3ccccc23)cc1,5%,-11,-10%,?,-7
Clc1ccc(SCc2cc(-c3ccccc3)no2)cc1,2%,2,?,-38%,0
COCCNC(=O)c1ccc2c(c1)ncn2-c1cccc(C)c1,1%,30,34%,?,15*
Nc1ccccc1S[C@@H](C[N+](=O)[O-])c1ccc2c(c1)OCO2,-28%,/,/,/,/
CC(=O)C1=C(O)C(=O)N(c2cc(C(C)(C)C)on2)C1c1ccc(Br)cc1 (stereo unspecified),15%,16,10µM*,/,-1
COc1ccccc1CNC(=O)CNC(=O)c1ccc(Br)o1,7%,-3,12%,46%,-3
CCc1cc(=O)oc2cc(C)cc(OCC(=O)NC3CC3)c12,5%,-1,12µM*,?,-9
CCOC(=O)C1CCN(c2ccccc2CN2CCN(c3ccccc3OCC)CC2)CC1,5%,-3,?,?,-3
Cc1cc(C)n2cc(-c3ccc(Cl)cc3)c(C(=O)O)c2n1,-6%,51*,93%,141%,22*
Cc1ccc(C)c(-c2nnc(NC(=O)C3=COCCO3)o2)c1,/,/,-28%,-11%,/
CN1CCN(C(=O)c2cc3ccccc3[nH]2)CC1,13%,/,6%,?,-2
O=C1C2=C(C(=O)c3ccccc31)C1O[C@](c3ccsc3)(Cc3c1ccc1ccccc31)O2,3%,+,?,?,33*
SMILES,NS1 inh,Shiga inhibitor,Pf growth 48h,Pf growth 96h,Cycloheximide cs
Cc1cc(C)n(Cc2ccc(Cl)cc2Cl)c(=O)c1S(=O)(=O)c1ccccc1,2%,8,13µM*,?,11*
O=C(O)C(c1ccccc1)N1CCCCC1 (stereo unspecified),7%,-4,3%,48%,5
COc1ccc(OCC(=O)Nc2ccccc2OC)cc1,-36%,17,/,?,10
COc1ccc(C2C(C#N)=C(N)OC3=C2C(=O)CCC3)cc1Cn1nc(C)c([N+](=O)[O-])c1C (stereo unspecified),-4%,-6,12µM*,24%,-2
N#C/C(=C\c1ccc([N+](=O)[O-])cc1)C(=O)NCCCn1ccnc1,-11%,-3,-7%,2%,4
CCOC(=O)c1c(C)[nH]c(C)c1S(=O)(=O)N1CCCCC1,9%,-3,-4%,60%,9
